# Reference: PubChem BioAssay (NCI)
# Compounds without any hit were thinned out: in the full panel of roughly 83,000, 20% have a hit.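 Activity criterion: percent growth below 10, measured after cells in 96-well plates were exposed to a single compound concentration for 48 hours.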 Values without a mark were called inactive. Active and inactive are the calls of the source.
# What was measured:
# Experiment in all cases: NCI-60 one-dose screen, 48 h (100 = growth as untreated, 0 = no growth, -100 = all killed)
# [1] = tested on: NCI-H226 lung; details: 10 µM
# [2] = tested on: NCI-H322M lung; details: 10 µM unless noted
# [3] = tested on: HOP-62 NSCLC; details: 10 µM unless noted
# [4] = tested on: NCI-H460 lung; details: 10 µM unless noted
# [5] = tested on: HOP-92 NSCLC; details: 10 µM unless noted
# [6] = tested on: NCI-H522 lung; details: 10 µM
# [7] = tested on: A549/ATCC NSCLC; details: 10 µM unless noted
# [8] = tested on: 786-0 renal; details: 10 µM unless noted
# [9] = tested on: COLO 205 colon; details: 10 µM unless noted
# [10] = tested on: DU-145 prostate; details: 10 µM unless noted
# [11] = tested on: K-562 leukemia; details: 10 µM unless noted
# [12] = tested on: MALME-3M melanoma; details: 10 µM unless noted
# [13] = tested on: MDA-MB-231 breast; details: 10 µM unless noted
# [14] = tested on: RXF 393 renal; details: 10 µM unless noted
# [15] = tested on: SF-268 CNS; details: 10 µM unless noted
# [16] = tested on: SF-295 CNS; details: 10 µM unless noted
# [17] = tested on: SF-539 CNS; details: 10 µM unless noted
# [18] = tested on: UACC-257 melanoma; details: 10 µM unless noted
# [19] = tested on: M14 melanoma; details: 10 µM unless noted
SMILES,growth [1],growth [2],growth [3],growth [4],growth [5],growth [6],growth [7],growth [8],growth [9],growth [10],growth [11],growth [12],growth [13],growth [14],growth [15],growth [16],growth [17],growth [18],growth [19]
O=C(COc1ccc(/C=C2\CSc3ccccc3C2=O)cc1)c1ccc(Cl)cc1,97.9%,111%,94.4%,115%,122%,99.4%,101%,105%,103%,113%,99.2%,98.7%,97%,90.4%,104%,125%,106%,121%,101%
FCOC(C(F)(F)F)C(F)(F)F,106%,97.5%,114%,111%,120%,96.6%,99.1%,97.7%,117%,113%,–,92.2%,120%,115%,115%,106%,98.8%,90.4%,99.9%
CC(C)N1CCN(c2ccc(OC[C@H]3CO[C@](Cn4cncn4)(c4ccc(Cl)cc4Cl)O3)cc2)CC1,93.6%,106%,81%,103%,71.2%,78%,89.6%,99.2%,62.9%,111%,–,86.1%,65.8%,74.7%,102%,89%,79.4%,-28.4% (active),52.8%
C=CC(=O)N1CC2(CC(n3nc(-c4ccc(Oc5ccccc5)cc4)c4c(N)ncnc43)C2)C1,15.8%,31.1%,35.7%,40.5%,20%,–,39.2%,35.5%,–,11%,17.7%,12.7%,3.31% (active),-19.4% (active),10.9%,70.4%,10.1%,5.54% (active),14.8%
Cn1cc(C(=O)NCCC(=N)N)cc1NC(=O)CN=C(N)N,90.7%,106%,85.9%,107%,89.5%,87.5%,99.2%,85.4%,103%,104%,134%,106%,94.1%,114%,112%,110%,104%,99.9%,94.2%
COc1cc(C(F)(F)F)ccc1-c1cc(-c2ccc(F)cc2)n[nH]1,81.1%,90.6%,97.8%,91.6%,96.1%,–,64.9%,99.9%,–,95.7%,97.5%,90.8%,80.2%,92.4%,101%,97.6%,91.2%,82.5%,93.1%
O=C1c2cc(S(=O)(=O)O)ccc2C(=O)c2c1cccc2[N+](=O)[O-],111%,111%,117%,115%,110%,96.6%,98.6%,101%,108%,–,–,111%,112%,128%,108%,100%,104%,93%,95.2%
N#Cc1c(O)c2c(c(O)c1C#N)C(=O)c1ccccc1C2=O,87.8%,38.4%,59.8%,22.7%,88.5%,-5.65% (active),27.3%,90.9%,-4.03% (active),–,–,-16.5% (active),2.69% (active),92.3%,32.6%,59.6%,46.9%,28.4%,2.51% (active)
Clc1ccc2c(N3CCN(c4ccnc(NC5CCCCC5)n4)CC3)ccnc2c1,80.7%,98.8%,51.7%,32%,40.6%,71.3%,54.4%,49.4%,-1.41% (active),62.4%,7.08% (active),–,–,57.6%,71.6%,39.3%,53.5%,0.862% (active),-43.7% (active)
COc1ccc(/C=C2\CN(Cc3cn(CCCNc4ccnc5cc(Cl)ccc45)nn3)C/C(=C\c3ccc(OC)c(OC)c3)C2=O)cc1OC,-52.4% (active),22.7%,-1.63% (active),-5.13% (active),25.5%,0.468% (active),5.33% (active),-1.83% (active),1.93% (active),11.7%,4.56% (active),17.8%,-10.2% (active),-95.1% (active),-4.95% (active),-55.9% (active),6.69% (active),45.3%,-21.5% (active)
COc1cccc(C2C3=C(COC3=O)N(CCO)c3cc4c(cc32)OCO4)c1 (stereo not drawn),51.6%,48.9%,30.4%,12.3%,65.7%,-39.4% (active),–,18.5%,-27.1% (active),0.613% (active),21%,82.4%,34.6%,-14.5% (active),38.3%,-13.8% (active),-19.1% (active),35.5%,-24.2% (active)
Cc1nc2cc(Nc3nc(NCCN)nc(Nc4ccc(F)cc4)n3)ccc2n1Cc1ccccc1,95.4%,99.7%,79.1%,82.6%,48.5%,85.9%,83.9%,82.4%,82%,82.2%,-36.8% (active),93.5%,60.4%,72%,71.8%,79.8%,96%,90.5%,81.6%
Clc1ccc(C2=NN(c3ccccc3)[C@H](c3cn(-c4ccccc4)nc3-c3ccccc3)C2)cc1,96.1%,101%,108%,108%,–,91.5%,97.8%,103%,114%,119%,111%,103%,96.6%,106%,109%,108%,107%,92.2%,109%
COc1cc(/C=C/c2cc(/C=C/c3ccc(O)c(OC)c3)n(-c3ccccc3)n2)ccc1O,-8.19% (active),-3.64% (active),-67.7% (active),0.0675% (active),–,-30.2% (active),8.4% (active),-76.7% (active),-84.1% (active),-45.7% (active),-15.5% (active),-39% (active),5.23% (active),-70% (active),-12.5% (active),-71.5% (active),-39.8% (active),16%,-56% (active)
NS(=O)(=O)c1cc(Br)c2c(c1)S(=O)(=O)NCN2,113%,119%,113%,112%,93%,102%,101%,106%,114%,108%,80.6%,121%,118%,174%,103%,104%,101%,94.5%,109%
Cc1nc2cc(Nc3nc(NCCO)nc(Nc4ccc(F)cc4)n3)ccc2n1Cc1ccccc1,91.6%,98.9%,94%,83.5%,49.9%,85.6%,74.1%,94.7%,94.5%,88.5%,19.2%,105%,80.3%,90.2%,92.2%,86.4%,94.4%,98.8%,93%
O=C(CCCCCCC(=O)Nc1ccc2c(c1)/C(=C/c1ccc[nH]1)C(=O)N2)NO,27.6%,15.1%,14%,25.8%,-19.7% (active),14.8%,34.9%,26.2%,-58.6% (active),4.55% (active),11.6%,36.5%,1.47% (active),-30.8% (active),-13% (active),6.46% (active),23%,9.98% (active),3.6% (active)
